Experiment [1] can be described thus: ATG_M_61_CIS: Attagene CIS-FACTORIAL HepG2 Assay for M61 Transcription Factor (Internal Marker) (AID 2282937). The settings on record: HepG2 Attagene CIS-FACTORIAL M61 internal marker reporter; actives raise or lower the signal. The procedure, abridged:
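Background-control endpoint: HepG2 cells with cis-regulated reporter constructs, 24 h exposure, reporter mRNA detected via fluorescent primer extension and capillary electrophoresis; values from bidirectional fitting with DMSO baseline.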

Experiment [2] in a line: ATG_EGR_CIS: Attagene CIS-FACTORIAL HepG2 Assay for human Early Growth Response 1 (EGR1) (AID 2282938). The settings on record: HepG2 Attagene CIS-FACTORIAL EGR reporter mRNA; actives raise or lower the signal. The procedure, abridged:
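Endpoint derived by bidirectional fitting versus DMSO vehicle. Method: cis-promoter reporter units transfected into HepG2, 24 h dosing, RNA isolation, RT-PCR with 6-FAM primer extension and HpaI digestion, then capillary electrophoresis fluorescence detection.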

Experiment [3] is described as follows: ATG_M_19_CIS: Attagene CIS-FACTORIAL HepG2 Assay for M19 Transcription Factor (Internal Marker) (AID 2282939). The conditions noted are these: HepG2 Attagene CIS-FACTORIAL M19 internal marker reporter; actives raise or lower the signal. The procedure, abridged: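 In this multiplexed cell assay, transiently transfected HepG2 reporter units report endogenous transcription-factor activity; after 24 hours of treatment, labelled reporter cDNA fragments are quantified by capillary electrophoresis and fitted bidirectionally against DMSO.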

Experiment [4] in a line: ATG_ERE_CIS: Attagene CIS-FACTORIAL HepG2 Assay for Estrogen Response Element (ERE) (AID 2282940). The settings on record: HepG2 ERE cis-reporter, Attagene RNA transcript; actives raise or lower the signal. A digest of the protocol:
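Measuring endogenous transcription factor output, the assay doses transfected HepG2 cells for 24 hours and quantifies reporter transcripts by fluorescent RT-PCR and capillary electrophoresis, with DMSO as baseline.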

Experiment [5] is described as follows: ATG_Ets_CIS: Attagene CIS-FACTORIAL HepG2 Assay for human Erythroblast Transformation Specific (ETS) (AID 2282941). The settings on record: HepG2 ETS cis-reporter transcription, actives raise or lower the signal. A digest of the protocol:
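Bidirectional fit versus DMSO of reporter mRNA signal, detected by RT-PCR and capillary electrophoresis in HepG2 cells transiently transfected with cis-element reporters and dosed 24 h.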

The target in experiment [6] is Hepatocyte nuclear factor 3-beta (Homo sapiens) (UniProt Q9Y261). Briefly: ATG_FoxA2_CIS: Attagene CIS-FACTORIAL HepG2 Assay for human Forkhead box A2 (FOXA2) (AID 2282942). The settings on record: HepG2 cis-reporter transcription factor activity, 24 h; actives raise or lower the signal. The procedure, abridged: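 Measured: reporter mRNA induction or loss in HepG2 transiently carrying multiple cis-regulated reporter units, 24 h after dosing. Quantified by RT-PCR plus capillary electrophoresis, normalised to DMSO.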

The nature of experiment [7]: ATG_FoxO_CIS: Attagene CIS-FACTORIAL HepG2 Assay for human Forkhead box O (FoxO) (AID 2282943). The conditions noted are these: HepG2 Attagene cis-reporter, FoxO element, mRNA; actives raise or lower the signal. The procedure, abridged: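 HepG2 cells transiently transfected with cis-element-driven reporter units report endogenous FoxO activity. After 24 h chemical exposure, reporter mRNA quantified by RT-PCR, fluorescent labeling, HpaI digestion and capillary electrophoresis; bidirectional fit versus DMSO.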

The nature of experiment [8]: ATG_GATA_CIS: Attagene CIS-FACTORIAL HepG2 Assay for human GATA Binding Protein (AID 2282944). The conditions noted are these: HepG2 GATA cis-element reporter, Attagene multiplex mRNA; actives raise or lower the signal. A digest of the protocol: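 Measures endogenous transcription factor-driven reporter mRNA in HepG2 cells transiently carrying cis-regulated constructs. 24 h dosing; RNA via oligo(dT) reverse transcription, PCR, HpaI digestion, capillary electrophoresis; fitted relative to DMSO.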

Experiment [9] is described as follows: ATG_GLI_CIS: Attagene CIS-FACTORIAL HepG2 Assay for human Zinc Finger Protein GLI1 (AID 2282945). The settings on record: HepG2, Attagene cis-factorial reporter mRNA, GLI element; actives raise or lower the signal. The procedure, abridged:
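Transiently transfected HepG2 cells report endogenous transcription factor activity via cis-element-driven reporter units. After 24 h compound exposure, reporter mRNA was measured by RT-PCR with capillary electrophoresis; bidirectional fitting against DMSO baseline.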

Experiment [10] has as its target Bile acid receptor (Homo sapiens) (UniProt Q96RI1). Briefly: ATG_IR1_CIS: Attagene CIS-FACTORIAL HepG2 Assay for human Nuclear Receptor Subfamily 1 Group H Member 4 (NR1H4), IR1 submotif (AID 2282946). The conditions noted are these: IR1 reporter transcription, actives raise or lower the signal. A digest of the protocol:
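Fluorescence of capillary-separated, HpaI-digested RT-PCR reporter products gave IR1-element mRNA induction in HepG2 cells 24 h after dosing. Endogenous transcription factors drove the cis-regulated reporters; activity was fitted bidirectionally against DMSO.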

Experiment [11] can be described thus: ATG_ISRE_CIS: Attagene CIS-FACTORIAL HepG2 Assay for human Interferon Regulatory Factor 1 (IRF1) binding to an Interferon-Stimulated Response Element (ISRE) (AID 2282948). The settings on record: HepG2 ISRE cis-reporter (Attagene), mRNA transcription readout; actives raise or lower the signal. A digest of the protocol: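 Uses HepG2 liver cells transfected with cis-regulated reporters and measures mRNA 24 h post-dosing through RT-PCR, primer-extension labelling and capillary electrophoresis, with DMSO as negative control.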

Experiment [12] can be described thus: ATG_M_32_CIS: Attagene CIS-FACTORIAL HepG2 Assay for M32 Transcription Factor (Internal Marker) (AID 2282949).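 Further: background control marker of the multiplexed CIS panel rather than a real target.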 The settings on record: HepG2 Attagene cis-factorial M32 reporter, mRNA; actives raise or lower the signal. The procedure, abridged:
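HepG2 transfectants (cis-regulated reporter transcription units) dosed 24 h. Reporter mRNA by RT-PCR plus CE, analysed as gain or loss relative to DMSO.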

Experiment [13] can be described thus: ATG_M_06_CIS: Attagene CIS-FACTORIAL HepG2 Assay for M06 Transcription Factor (Internal Marker) (AID 2282950). The conditions noted are these: HepG2 Attagene CIS-FACTORIAL M06 internal marker reporter; actives raise or lower the signal. The procedure, abridged:
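One of many multiplexed endpoints: HepG2 reporter mRNA after 24 h dosing, detected by RT-PCR and capillary electrophoresis fluorescence; gain or loss of signal analysed against DMSO.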

Experiment [14] has as its target Hypoxia-inducible factor 1-alpha (Homo sapiens) (UniProt Q16665). Briefly: ATG_HIF1a_CIS: Attagene CIS-FACTORIAL HepG2 Assay for human Hypoxia Inducible Factor 1 (HIF1A) (AID 2282951). The conditions noted are these: HepG2 Attagene cis-factorial HIF1a reporter transcription; actives raise or lower the signal. A digest of the protocol:
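Dosed 24 h, transfected HepG2 cells yielded total RNA whose reporter transcripts were RT-PCR-amplified and sized by capillary electrophoresis using fluorescent labelling; DMSO defined baseline, with gain and loss of signal both fitted.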

Experiment [15] has as its target Hepatocyte nuclear factor 6 (Homo sapiens) (UniProt Q9UBC0). Briefly: ATG_HNF6_CIS: Attagene CIS-FACTORIAL HepG2 Assay for human Hepatocyte Nuclear Factor 6 (HNF6) (AID 2282952). The settings on record: HepG2 Attagene cis-factorial HNF6 reporter transcription; actives raise or lower the signal. A digest of the protocol:
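First, HepG2 cells were transfected with the multiplexed cis reporter library and dosed with chemical for 24 h. Next, RNA was reverse-transcribed, PCR-amplified and fluorescently labelled. Finally, HpaI-digested fragments were read by capillary electrophoresis.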

In experiment [16] the target is Heat shock factor protein 1 (Homo sapiens) (UniProt Q00613). Briefly: ATG_HSE_CIS: Attagene CIS-FACTORIAL HepG2 Assay for human Heat Shock Transcription Factor 1 (HSE) (AID 2282953). The conditions noted are these: HepG2 HSE cis-reporter, Attagene RNA transcription; actives raise or lower the signal. A digest of the protocol:
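Using HepG2 with transfected cis-driven reporter constructs, compound effects on endogenous factor activity are scored as reporter mRNA change at 24 h. Detection: RT-PCR, HpaI digestion, capillary electrophoresis; bidirectional fitting to DMSO.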

A short description of experiment [17]: ATG_MRE_CIS: Attagene CIS-FACTORIAL HepG2 Assay for human Metal Responsive Element (MRE) (AID 2282954). The settings on record: HepG2 MRE cis-reporter transcription, Attagene multiplex; actives raise or lower the signal. The procedure, abridged:
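Measured here is mRNA induction from an MRE cis-element reporter in HepG2 after 24 h, quantified by fluorescence of labelled RT-PCR products on capillary electrophoresis; gain- and loss-of-signal fits use DMSO as baseline.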

Experiment [18] in a line: ATG_PBREM_CIS: Attagene CIS-FACTORIAL HepG2 Assay for human Phenobarbital-responsive Enhancer Module (PBREM) (AID 2282955). The settings on record: HepG2 PBREM cis-reporter, Attagene multiplexed transcription; actives raise or lower the signal. A digest of the protocol: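 Transfected liver-derived HepG2 cells exposed 24 h; PBREM reporter transcript quantified via RT-PCR and capillary electrophoresis, with activity in either direction referenced to DMSO.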

Experiment [19] can be described thus: ATG_GRE_CIS: Attagene CIS-FACTORIAL HepG2 Assay for human Glucocorticoid Response Elements (GRE) (AID 2282947). The settings on record: HepG2 GRE cis-reporter, Attagene multiplex mRNA; actives raise or lower the signal. A digest of the protocol: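 Fluorescence intensity of reporter-specific cDNA fragments, separated by capillary electrophoresis, provides the signal. Constructs carry cis-regulating promoters in transiently transfected HepG2 liver cells; 24 h incubation; fitting is bidirectional against DMSO.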

Molecules are shown by their SMILES. Active and inactive are the calls of the source. How the source made its calls: active means hit-call score of the fitted dose curve at least 0.9, where 1 is the maximum; inactive means score below 0.9.

Hypoxia-inducible factor 1-alpha (Homo sapiens), sequence (Q16665 whole entry, looked up): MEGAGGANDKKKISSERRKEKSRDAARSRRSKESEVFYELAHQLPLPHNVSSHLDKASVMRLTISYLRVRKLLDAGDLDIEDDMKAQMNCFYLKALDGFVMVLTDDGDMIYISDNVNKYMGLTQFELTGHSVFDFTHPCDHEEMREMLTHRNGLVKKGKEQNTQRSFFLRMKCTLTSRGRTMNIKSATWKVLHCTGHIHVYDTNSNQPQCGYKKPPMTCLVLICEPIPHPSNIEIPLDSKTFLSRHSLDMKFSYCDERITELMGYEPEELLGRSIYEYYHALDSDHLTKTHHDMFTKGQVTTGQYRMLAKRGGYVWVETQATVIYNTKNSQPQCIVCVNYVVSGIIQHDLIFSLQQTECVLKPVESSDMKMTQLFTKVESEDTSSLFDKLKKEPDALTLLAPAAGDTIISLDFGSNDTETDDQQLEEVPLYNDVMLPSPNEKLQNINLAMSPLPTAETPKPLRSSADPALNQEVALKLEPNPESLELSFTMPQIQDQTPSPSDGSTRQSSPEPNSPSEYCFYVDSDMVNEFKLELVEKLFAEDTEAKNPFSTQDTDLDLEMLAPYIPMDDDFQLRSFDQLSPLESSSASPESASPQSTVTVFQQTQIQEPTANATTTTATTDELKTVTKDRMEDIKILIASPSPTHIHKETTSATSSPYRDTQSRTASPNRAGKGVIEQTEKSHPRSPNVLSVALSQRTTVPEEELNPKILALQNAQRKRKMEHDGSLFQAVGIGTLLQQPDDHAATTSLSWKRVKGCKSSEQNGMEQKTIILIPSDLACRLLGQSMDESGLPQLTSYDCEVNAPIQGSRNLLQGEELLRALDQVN
Hepatocyte nuclear factor 3-beta (Homo sapiens), sequence (Q9Y261 whole entry, looked up): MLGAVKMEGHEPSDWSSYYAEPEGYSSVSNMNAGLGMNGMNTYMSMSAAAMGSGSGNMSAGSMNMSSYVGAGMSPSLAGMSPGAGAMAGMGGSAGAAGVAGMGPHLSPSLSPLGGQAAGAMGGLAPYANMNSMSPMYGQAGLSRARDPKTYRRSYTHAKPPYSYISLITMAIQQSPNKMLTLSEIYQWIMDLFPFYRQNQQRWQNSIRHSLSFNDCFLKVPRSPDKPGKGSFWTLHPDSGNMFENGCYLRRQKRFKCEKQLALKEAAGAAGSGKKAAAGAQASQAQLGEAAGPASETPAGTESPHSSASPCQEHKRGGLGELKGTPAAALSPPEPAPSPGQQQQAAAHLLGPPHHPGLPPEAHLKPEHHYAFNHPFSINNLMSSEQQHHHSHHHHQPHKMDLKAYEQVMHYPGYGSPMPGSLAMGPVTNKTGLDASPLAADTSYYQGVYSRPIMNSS
Bile acid receptor (Homo sapiens), sequence (Q96RI1 whole entry, looked up): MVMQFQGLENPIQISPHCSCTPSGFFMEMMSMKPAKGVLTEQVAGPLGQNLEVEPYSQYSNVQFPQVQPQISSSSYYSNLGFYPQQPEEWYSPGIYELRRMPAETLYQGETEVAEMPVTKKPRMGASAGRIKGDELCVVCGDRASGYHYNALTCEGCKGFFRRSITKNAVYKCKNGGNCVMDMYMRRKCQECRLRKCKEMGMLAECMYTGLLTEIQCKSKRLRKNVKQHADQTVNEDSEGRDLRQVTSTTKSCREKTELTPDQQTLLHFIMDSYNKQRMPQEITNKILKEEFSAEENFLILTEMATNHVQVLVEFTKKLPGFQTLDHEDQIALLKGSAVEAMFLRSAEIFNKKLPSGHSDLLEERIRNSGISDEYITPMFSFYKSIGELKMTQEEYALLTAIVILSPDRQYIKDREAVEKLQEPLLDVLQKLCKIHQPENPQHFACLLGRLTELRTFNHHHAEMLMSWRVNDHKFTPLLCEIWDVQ
Heat shock factor protein 1 (Homo sapiens), sequence (Q00613 whole entry, looked up): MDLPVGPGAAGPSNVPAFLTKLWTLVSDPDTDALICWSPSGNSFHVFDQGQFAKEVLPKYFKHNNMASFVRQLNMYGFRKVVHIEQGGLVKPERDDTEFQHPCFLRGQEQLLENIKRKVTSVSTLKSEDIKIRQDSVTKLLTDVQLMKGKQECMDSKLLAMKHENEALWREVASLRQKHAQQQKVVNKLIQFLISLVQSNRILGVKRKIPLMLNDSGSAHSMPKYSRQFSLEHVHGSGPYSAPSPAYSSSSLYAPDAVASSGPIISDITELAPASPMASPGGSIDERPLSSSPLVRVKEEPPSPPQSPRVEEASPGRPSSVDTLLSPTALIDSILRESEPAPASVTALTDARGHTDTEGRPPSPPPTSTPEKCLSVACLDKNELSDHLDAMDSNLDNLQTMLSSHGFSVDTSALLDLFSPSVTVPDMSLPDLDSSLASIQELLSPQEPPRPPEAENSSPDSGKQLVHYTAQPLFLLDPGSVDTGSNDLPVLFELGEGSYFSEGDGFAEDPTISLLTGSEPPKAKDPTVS
Hepatocyte nuclear factor 6 (Homo sapiens), sequence (Q9UBC0 whole entry, looked up, the tested form may be a part): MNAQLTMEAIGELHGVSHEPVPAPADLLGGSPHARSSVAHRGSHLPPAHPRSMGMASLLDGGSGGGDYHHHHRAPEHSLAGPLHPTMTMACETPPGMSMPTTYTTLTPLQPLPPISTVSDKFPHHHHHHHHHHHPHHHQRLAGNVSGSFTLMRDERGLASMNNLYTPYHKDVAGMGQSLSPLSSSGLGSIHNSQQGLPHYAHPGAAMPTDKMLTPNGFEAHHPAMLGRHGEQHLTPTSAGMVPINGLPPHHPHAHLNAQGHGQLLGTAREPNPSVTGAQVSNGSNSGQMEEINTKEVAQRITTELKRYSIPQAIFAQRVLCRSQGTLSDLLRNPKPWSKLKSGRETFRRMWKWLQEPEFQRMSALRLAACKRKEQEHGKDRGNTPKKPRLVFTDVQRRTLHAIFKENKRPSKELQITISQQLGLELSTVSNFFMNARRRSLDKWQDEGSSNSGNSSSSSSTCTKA

In the case of `O=S(=O)(O)CC(O)CCl` (stereo unspecified), the call in [1], in experiment [2], in experiment [3], in experiment [4], in [5] and in experiment [6] was inactive. Further, the result in [7], in experiment [8], in experiment [9], in experiment [10], in [11] and in experiment [12] was inactive. Moreover, the compound was called inactive in experiment [13], in [14], in experiment [15], in experiment [16], in [17] and in experiment [18].

Consider `COC(=O)c1ccccc1OC`, for which the result in experiment [1], in experiment [2], in experiment [3], in experiment [4], in experiment [5] and in experiment [6] was inactive. For the same compound, the outcome in experiment [7], in experiment [8], in experiment [9], in [10], in experiment [19] and in [11] was inactive. In addition, the outcome in experiment [12], in experiment [13], in experiment [14], in experiment [15], in experiment [16] and in [17] was inactive.

Take `O=C1c2ccccc2C(=O)C1c1nc2ccccc2c(Br)c1O`: the compound was called inactive in [1], in experiment [2], in experiment [3], in [5], in [7] and in [8]. Further, the compound was called inactive in [9], in experiment [19], in experiment [11], in experiment [12], in experiment [13] and in experiment [16]. The call in [17] was inactive. Besides, the concentration at half-maximal activity (AC50) is 6.37 µM (active) in experiment [4], 1.26 µM (active) in experiment [6] and 4.92 µM (active) in experiment [14].

As for `O=S(=O)(O)c1ccccc1C=Cc1ccc(-c2ccc(C=Cc3ccccc3S(=O)(=O)O)cc2)cc1`, the compound was classed as inactive in experiment [1], in [2], in experiment [3], in experiment [4], in experiment [5] and in experiment [6]. Further, the compound was classed as inactive in experiment [7], in experiment [8], in experiment [9], in experiment [10], in [19] and in [11]. Moreover, the outcome in [12], in experiment [13], in experiment [14], in experiment [15], in [17] and in experiment [18] was inactive.

Take `Cc1oncc1C(=O)Nc1ccc(C(F)(F)F)cc1`: the compound was called inactive in experiment [1], in experiment [2], in experiment [3], in [5], in experiment [6] and in experiment [7]. The result in [8], in experiment [9], in [19], in [11], in [12] and in [13] was inactive. Besides, the call in experiment [15], in [16] and in [17] was inactive. The AC50 in experiment [4] was 25.7 µM (active).

For orientation: AC50 means the concentration giving half of the maximal activity seen.

The values are drawn from PubChem BioAssay (EPA / NIEHS).
